Source: PubChem (Broad Institute)
Tgondii IFNg – T. gondii growth inhibition with IFN-gamma, primary screen, cell-based; Toxoplasma gondii growth in IFN-gamma-treated host cells; hits give low values; AID 1259416, 2018; activity change, negative = inhibition, % (no concentration beside the values); actives 3.8% (n = 69,000); in the data active = activity change below about -70%, passing the limit was not always enough;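 note: host cells are HeLa cells infected with Toxoplasma gondii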
A number is an active result; 0 = inactive. Shown is part of a subset that was picked to be rich in hits.

SMILES	Tgondii IFNg
COc1ccc(NC(=O)CS(=O)CC(=O)Nc2ccc(N3CCOCC3)cc2)cc1 (centres undefined)	0
CCc1ccc(S(=O)(=O)N2CCc3nc(-c4cccc(OC)c4)sc3C2)cc1	0
Cc1ccsc1CN1CC[C@H]2C[C@@H](c3nnc(C4CC4)o3)O[C@H]2C1	0
O=C(COc1nc2ccccc2s1)N1c2ccccc2Sc2ccccc21	0
FC(F)(F)c1ccc(N2CCN(Cc3cc(Cl)cc4c3OCOC4)CC2)nc1	-85
CCOc1ccc(-c2nc3c(s2)CN(S(=O)(=O)c2ccccc2C)CC3)cc1	-94
O=C(Cc1ccsc1)N1CCC2(CC1)Nc1cccnc1NC2=NC1CCCC1	0
Cc1ccc2oc(=O)n(CC(=O)N3CCC(c4nnsc4S(C)(=O)=O)CC3)c2c1	0
CCN1c2cc(C)ccc2-n2cccc2C12CCN(C(=O)Nc1ccc(C)c(Cl)c1)CC2	0
Cc1nc2nnc3ccc(C(=O)N(C)Cc4ccccn4)cc3c2n1Cc1ccccc1	-109
Cc1ccc(C)c(CNC(=O)c2ccc(-c3nc(CN4CCN(c5ccccc5)CC4)c(C)o3)cc2)c1	-79
CCN1c2cc(C)ccc2-n2cccc2C12CCN(C(=O)Nc1cccc(SC)c1)CC2	-87
CN=C1Sc2nc3c(cc2CN1C1CCCCC1)c(C(C)(C)C)nn3-c1ccccc1	-85
CC(C)c1ccc(S(=O)(=O)N2CCc3nc(-c4ccccc4)sc3C2)cc1	-98
Cc1nc(N2CCOCC2)nc2c1COCC21CCN(CC2CC2)C1 (centres undefined)	0
Cc1noc(C)c1NC(=O)N1C[C@@H](O)COC[C@H]2O[C@H](CC(=O)N[C@@H]3CCN(Cc4ccccc4)C3)CC[C@@H]21	0
COc1cc(Cl)c(C)cc1NC(=O)Cn1ncc2c(N3CCN(c4ccccn4)CC3)ncnc21	0
COc1ccc(NC(=O)Cn2ncc3c(N4CCC(C)CC4)ncnc32)cc1OC	0
CCCCCCCCCCCCC/C=C/[C@@H](O)[C@H](COC1OC(CO)C(OC2OC(CO)C(OC3OC(CO)C(O)C(OC4OC(CO)C(O)C(O)C4O)C3NC(C)=O)C(OC3(C(=O)O)CC(O)C(NC(C)=O)C(C(O)C(O)CO)O3)C2O)C(O)C1O)NC(=O)CCCCCCCCCCCCCCCCC (some centres undefined)	0
Cc1ccc(C(=O)Nc2ccc(-c3nc(Cn4cccn4)c(C)o3)cc2)cc1F	0
CC(C)CN1C(=O)CCc2cc(NS(=O)(=O)c3ccc(F)c(Cl)c3)ccc21	-87
COc1ccc2c3c([nH]c2c1)[C@@H](CO)N(C)CC31CCN(C(=O)c2ccccn2)CC1	0
COc1ccccc1NC(=O)c1cccc(-c2cc3ccccc3oc2=O)c1	0
COc1cccc(-c2nc3c(s2)CN(S(=O)(=O)c2cccc(C)c2)CC3)c1	-105
CN(C)S(=O)(=O)c1ccc2c(c1)cc(C(=O)NC1CCCCCCC1)n2Cc1ccncc1	-74
SMILES	Tgondii IFNg
CCOC(=O)[C@@]12CCCN(C(=O)COC)C[C@@H]1CN(C(C)=O)C2	0
C[C@H](Cn1cnc2c(N)ncnc21)OCP(=O)(O)O	0
COc1ccc(OC)c(C(=O)c2oc3ccccc3c2NC(=O)CSc2ccccn2)c1	0
Fc1ccc(Nc2nc(SCc3ccc(Cl)cc3)nc3ccccc23)cc1F	0
COC(=O)C1=C(C)NC(C)=C(C(=O)O[C@@H]2CCCN(Cc3ccccc3)C2)[C@@H]1c1cccc([N+](=O)[O-])c1	0
COc1ccc(-c2nc(-c3cc4cc(Cl)ccc4oc3=O)cs2)cc1	0
O=C(c1nc(-c2cccc(F)c2)n2c1CCCCC2)N1CCN(Cc2ccccc2)CC1	0
COCCN1C(=O)CCc2cc(NC(=O)C3CCC3)ccc21	0
CCCN1C(=O)CCc2cc(NC(=O)c3cc4ccccc4[nH]3)ccc21	0
CCOc1ccc(-c2nc3c(s2)CN(S(=O)(=O)c2ccccc2)CC3)cc1	0
Cc1ccc(Cl)cc1NC(=O)Nc1ccc(-c2nc(-c3ccccc3)co2)cc1	0
COc1cc2c(cc1OC)C(c1ccccc1)=NCC2	0
c1ccc(-c2nnc(-c3nc(NCCc4cccs4)c4ccccc4n3)o2)cc1	0
CN(C)C(=O)COCC1CN(Cc2ccco2)Cc2nccn2C1 (centres undefined)	0
CCN(CC)CC1CCN(c2ncc3ncnc(Nc4ccc(F)c(Cl)c4)c3n2)CC1	0
C=CC(=O)Nc1cccc(Nc2nc(Nc3ccc(OCCOC)cc3)ncc2F)c1	0
Cn1ncc(N2CCC(CNc3ncc(F)c(N4CCOCC4)n3)C2)cc1=O (centres undefined)	0
CCCNc1c(C(=O)OC)c(=O)[nH]c2c(Cl)cccc12	0
Cc1ccc(NC(=O)c2snc3c(=O)[nH]cnc23)cc1	-111
O=C1Cc2cc(CCN3CCN(c4nsc5ccccc45)CC3)c(Cl)cc2N1	-81
Cc1cc(C)n(CC2(CNC(=O)CN3CCCN(C)CC3)CC2)n1	0
COc1ccccc1-c1cc(NC(=O)c2cccc(Cn3ccnc3C)c2)n(C)n1	0
Cc1noc(C)c1C(=O)N1CCC2(CC(NS(C)(=O)=O)C2)C1 (centres undefined)	0
CCn1cc(C(CNC(=O)Nc2ccc(Br)c(C)c2)c2cccnc2)c2ccccc21 (centres undefined)	0
Cc1nn(CC(=O)Nc2ccc(N3CCOCC3)cc2)c(C)c1Br	0
SMILES	Tgondii IFNg
Cc1ccc(S(=O)(=O)N2C[C@@H]3[C@H](c4ccccc42)[C@@H](CO)N3Cc2cccnc2)cc1	0
O=C(NC1CCCC1)c1ccc(N2CCC(NC3CCN(Cc4ccccc4)C3)CC2)cc1 (centres undefined)	0
CCc1ccc(-c2nccn2-c2ccc(-c3n[nH]c(C)n3)cc2)o1	0
CCCc1nc(NCc2cc(-c3ccc(F)cc3)on2)c2cnn(C)c2n1	0
CN(C)c1ccc(CNC(=O)Cn2ncc3c(N4CCCCC4)ncnc32)cc1	0
CN(C)S(=O)(=O)c1ccc2c(c1)cc(C(=O)NC1CCCCCC1)n2Cc1ccncc1	0
COCC(=O)N1C[C@@H]2[C@H](c3ccccc31)[C@H](CO)N2C(=O)c1ccccc1F	0
O=C(/C=C/c1ccccc1)NC(NC(=S)Nc1cccc2cccnc12)C(Cl)(Cl)Cl (centres undefined)	0
Cc1ccccc1-c1ccc2c(c1)O[C@@H](CN(C)C(=O)Nc1ccc(C(F)(F)F)cc1)[C@H](C)CN([C@H](C)CO)S2(=O)=O	-92
Cn1nccc1C(=O)N1CCc2c([nH]c3ccccc23)C1c1ccc(F)cc1 (centres undefined)	0
CC1(C)CC(=O)c2cc(-c3ccccc3)n(CC(=O)O)c2C1	0
O=C(c1ccn[nH]1)N1CCC2(CC(=O)N(c3ccc(F)cc3)C2)C1 (centres undefined)	-92
CC(C)CNC(=O)C1=NOC2(CCN(C(=O)c3ccccn3)C2)C1 (centres undefined)	0
CCc1ccccc1NC(=O)NCC(c1cccnc1)c1cn(C)c2ccccc12 (centres undefined)	0
COc1ccc(S(=O)(=O)N2CCC3(CC2)Nc2ccccc2-n2cccc23)cc1OC	0
COc1ccc(-c2nc(Cn3nnc(-c4nc(-c5cccnc5)no4)c3C)c(C)o2)cc1	0
CCOc1ccc(-c2nc3c(s2)CN(S(=O)(=O)c2cc(F)ccc2C)CC3)cc1	-95
O=C1CC(c2ccccc2)=NN1c1ccccc1	0
Cn1nnc2c1CCN(S(C)(=O)=O)C2COCc1cccnc1 (centres undefined)	0
CN(C)C(=O)N1Cc2nc(C(=O)NCc3cccc(F)c3)oc2C1	0
CC(C)C[C@H]1COCc2cn(nn2)CC[C@@H](Cc2ccc(Cl)cc2)C(=O)N1	0
CC(=O)N1CCC(C(=O)N2CCc3cc(-c4csc(C5CC5)n4)ccc32)CC1	0
CSc1ccc(C2c3[nH]c4ccccc4c3CCN2C(=O)c2cccc(F)c2)cc1 (centres undefined)	0
Cc1c(NC(=O)c2cc3nc(-c4ccccc4)cc(C)n3n2)c(=O)n(-c2ccccc2)n1C	-86.3
CCS(=O)(=O)N1CCC2(CCC(C(=O)NCC3CC3)O2)CC1 (centres undefined)	0
CCc1c(C)nn(CC(=O)NCc2nn(C)c3ccc(C)cc23)c1C	0
